Measurements taken from PubChem BioAssay (EPA / NIEHS).
Results filed as inconclusive are left out. Calls of active or inactive are those of the source. The calls were made as follows, unless noted: active = hit-call score of the fitted dose curve at least 0.9, where 1 is the maximum; inconclusive = response in the unintended direction; inactive = score below 0.9.

What was measured:
[1] = CEETOX_H295R_OHPREG_noMTC: CeeTox H295R High-throughput Steroidogenesis Assay for OH-Pregnenolone (OHPREG), maximum tolerated concentration (MTC) filtered results only (AID 2283912; active = hit-call score of the fitted dose curve at least 0.9, where 1 is the maximum; inactive = score below 0.9); conditions: actives raise or lower the signal
In short: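 H295R cells prestimulated 48 h with 10 uM forskolin, then exposed 48 h to compound (0.1% DMSO). 17alpha-hydroxypregnenolone in medium measured by MTBE extraction and HPLC-MS/MS; bidirectional fit vs DMSO, concentrations not MTT/MTC-filtered.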

[2] = CEETOX_H295R_OHPROG_noMTC: CeeTox H295R High-throughput Steroidogenesis Assay for OH-Progesterone (OHPROG), maximum tolerated concentration (MTC) filtered results only (AID 2283914; active = hit-call score of the fitted dose curve at least 0.9, where 1 is the maximum; inactive = score below 0.9); conditions: actives raise or lower the signal
In short: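 H295R cells prestimulated 48 h with 10 uM forskolin, then exposed 48 h to chemical (0.1% DMSO final). 17alpha-hydroxyprogesterone in medium quantified by HPLC-MS/MS after MTBE extraction; bidirectional fitting versus DMSO, concentrations not MTC-filtered.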

[3] = CEETOX_H295R_ANDR_noMTC: CeeTox H295R High-throughput Steroidogenesis Assay for Androstenedione (ANDR), maximum tolerated concentration (MTC) filtered results only (AID 2283915; active = hit-call score of the fitted dose curve at least 0.9, where 1 is the maximum; inactive = score below 0.9); conditions: actives raise or lower the signal
Protocol: CEETOX_H295R is a cell-based, multiplexed-readout assay that uses H295R, a human adrenal gland cell line, with measurements taken at 48 hours after chemical dosing in a 96-well plate.CEETOX_H295R_ANDR_noMTC is one of 12 assay component(s) measured or calculated from the CEETOX_H295R assay (11 hormones and 1 viability assay). It is designed to make measurements of hormone induction, a form of inducible reporter, as detected with absorbance signals by HPLC-MS-MS technology. The concentrations for these components have not been pre-filtered for the maximum tolerated concentration (MTC) based on the MTT assay (_noMTC).Data from the assay component CEETOX_H295R_ANDR_noMTC was analyzed into 1 assay endpoint. This assay endpoint, CEETOX_H295R_ANDR_noMTC, was analyzed with bidirectional fitting relative to DMSO as the negative control and baseline of activity. […]
Cell culture and media preparation procedures were conducted in accordance with OECD Test No. 456 guidelines, with minor modifications. […] For steroid quantification, media samples were shipped to OpAns, LLC (Durham, NC) on dry ice, and samples were thawed to room temperature prior to liquid-liquid extraction. […] Steroid hormones were separated by HPLC, eluted using a reverse phase C18 gradient with electrospray positive ionization, followed by quantification by tandem mass spectrometry (MS/MS). […]

[4] = CEETOX_H295R_PROG_noMTC: CeeTox H295R High-throughput Steroidogenesis Assay for Progesterone (PROG), maximum tolerated concentration (MTC) filtered results only (AID 2283920; active = hit-call score of the fitted dose curve at least 0.9, where 1 is the maximum; inactive = score below 0.9); conditions: actives raise or lower the signal
In short: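 H295R cells, prestimulated 48 h with 10 uM forskolin, exposed 48 h to chemical in 0.1% DMSO. Medium progesterone quantified by MTBE extraction and HPLC-MS/MS; bidirectional fit versus DMSO, concentrations not MTT-filtered.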

[5] = CEETOX_H295R_TESTO_noMTC: CeeTox H295R High-throughput Steroidogenesis Assay for Testosterone (TESTO), maximum tolerated concentration (MTC) filtered results only (AID 2283924; active = hit-call score of the fitted dose curve at least 0.9, where 1 is the maximum; inactive = score below 0.9); conditions: actives raise or lower the signal
In short: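 H295R cells prestimulated 48 h with 10 uM forskolin, then exposed 48 h to chemicals in 0.1% DMSO final. Testosterone in medium quantified by MTBE extraction and HPLC-MS/MS; bidirectional fit versus DMSO, concentrations […] filtered by MTT-based maximum tolerated concentration.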

PGR (gene 5241) [6] = target: PGR (gene 5241) (UniProt P06401); assay: TOX21_PR_BLA_Followup_Agonist_ratio: Tox21 HEK293 Progesterone Receptor (PR) Agonism Beta-lactamase Follow-Up Assay, Ratio (AID 2283933)
Chain of PGR (gene 5241) (P06401 whole entry, looked up, the tested form may be a part): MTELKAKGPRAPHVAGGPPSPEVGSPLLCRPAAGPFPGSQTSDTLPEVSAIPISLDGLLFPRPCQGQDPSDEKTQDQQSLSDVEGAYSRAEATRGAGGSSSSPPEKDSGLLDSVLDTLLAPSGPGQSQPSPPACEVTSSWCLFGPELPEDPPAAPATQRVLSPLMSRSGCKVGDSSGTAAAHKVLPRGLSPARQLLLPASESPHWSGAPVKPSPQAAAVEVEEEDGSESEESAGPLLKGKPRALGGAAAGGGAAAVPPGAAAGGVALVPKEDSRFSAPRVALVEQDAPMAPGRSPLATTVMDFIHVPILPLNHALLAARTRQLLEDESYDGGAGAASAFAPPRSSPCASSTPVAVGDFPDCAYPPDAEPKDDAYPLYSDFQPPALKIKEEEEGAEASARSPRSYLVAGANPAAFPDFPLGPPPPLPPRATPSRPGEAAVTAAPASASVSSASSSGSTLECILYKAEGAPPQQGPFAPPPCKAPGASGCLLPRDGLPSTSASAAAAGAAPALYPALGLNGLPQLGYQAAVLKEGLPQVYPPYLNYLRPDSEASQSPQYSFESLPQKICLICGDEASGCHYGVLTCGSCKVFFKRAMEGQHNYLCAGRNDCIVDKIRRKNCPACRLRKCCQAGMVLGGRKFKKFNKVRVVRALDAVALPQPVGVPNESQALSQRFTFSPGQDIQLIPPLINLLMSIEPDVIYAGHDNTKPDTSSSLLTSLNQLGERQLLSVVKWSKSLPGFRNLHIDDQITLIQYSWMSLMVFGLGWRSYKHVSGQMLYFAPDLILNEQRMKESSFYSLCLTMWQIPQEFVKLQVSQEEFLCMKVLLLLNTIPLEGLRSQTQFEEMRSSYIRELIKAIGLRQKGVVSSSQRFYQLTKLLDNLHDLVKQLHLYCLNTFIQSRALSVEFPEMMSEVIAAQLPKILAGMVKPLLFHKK
In short: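 PR-UAS-bla HEK293T cells (GAL4-UAS beta-lactamase reporter) in medium with 2% charcoal-stripped FBS received compounds after 6 hr at 37C, then incubated 16 hr. LiveBLAzer FRET substrate added, 2 hr room temperature; cleaved/uncleaved (ch2/ch1) ratio fitted upward versus DMSO.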

PGR (gene 5241) [7] = target: PGR (gene 5241) (UniProt P06401); assay: TOX21_PR_BLA_Followup_Antagonist_ratio: Tox21 HEK293 Progesterone Receptor (PR) Antagonism Beta-lactamase Follow-Up Assay, Ratio (AID 2283934)
In short: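 PR-UAS-bla HEK293T cells in medium with 2% charcoal-stripped FBS were treated with compounds plus 1 nM (final) promegestone (R5020) for 16 hr at 37C. LiveBLAzer B/G FRET substrate was then added for 2 h at room temperature; signal is cleaved/uncleaved substrate ratio versus DMSO.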

[8] = TOX21_PR_BLA_Followup_Agonist_viability: Viability Assessment in the Tox21 HEK293 Progesterone Receptor (PR) Agonism Beta-lactamase Follow-Up Assay (AID 2283935);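 also: signal loss means lower viability so actives are cytotoxic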
In short: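 PR-UAS-bla HEK293T cells in 2% charcoal-stripped FBS medium, compound added after 6 hr plating, 16 hr at 37C/5% CO2. After bla FRET read, CellTiter-Glo added; luminescence read after 30 min at room temperature; signal loss marks cytotoxicity.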

[9] = TOX21_PR_BLA_Followup_Antagonist_viability: Viability Assessment in the Tox21 HEK293 Progesterone Receptor (PR) Antagonism Beta-lactamase Follow-Up Assay (AID 2283936);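 also: hits lower the luminescence signal meaning cytotoxicity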
In short: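 PR-UAS-bla HEK293T cells (3,000/well, 2% charcoal-stripped FBS) given compound plus R5020 agonist, 16 h at 37C. CellTiter-Glo added after bla read, 30 min at room temperature; luminescence loss indicates cytotoxicity.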

Measured: AC50

CCCCOC(=O)c1ccccc1C(=O)O
inactive: [1] | [2] | [3] | [4] | [5]

CCC(=O)Nc1ccc(Cl)c(Cl)c1
inactive: PGR (gene 5241) [6] | PGR (gene 5241) [7] | [8] | [9]

CCOP(=S)(OCC)Oc1ccc([N+](=O)[O-])cc1
active: PGR (gene 5241) [7] 3.78 µM
inactive: [8] | [9]
